Screening data (PubChem)
Most compounds without a hit are left out; they make up all but 3.3% or so of the library.
NS1 function inh: qHTS Assay for Inhibitors of Influenza NS1 Protein Function | Potency, µM (titrated, usually from 46.1 µM), inactives show at the top dose activity, positive = more growth | 0.4% of 270,000 active | AID 2326, 2010; calls by dose curve; also: actives are rising curves; nearly all actives have a fitted effect of over 50% in size
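Compounds were scored for reversing the slow growth caused by influenza A NS1 in S. cerevisiae, measured by optical density at 600 nm. Assay medium contained 2% galactose at pH 6.0; NS1-free yeast of the same strain were the positive control.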
SARS PLP yeast: qHTS of Yeast-based Assay for SARS-CoV PLP. 0.19% of 330,000 active. S. cerevisiae expressing SARS-CoV PLpro, growth rescue. Potency, µM (series often up to 32.9 µM), inactives show top-dose activity, positive = growth rescue, most hits filed as activators. AID 485353, 2010; calls by dose curve; also: 0% is about no effect; nearly all actives have a fitted effect of over 55% in size
Sm TGR inh: qHTS Assay for the Inhibitors of Schistosoma Mansoni Peroxiredoxins; Potency, µM (doses to about 114 µM), without a hit: top-dose activity change, negative = inhibition, most hits filed as inhibitors; Schistosoma mansoni thioredoxin glutathione reductase (TGR), Q962Y6; 3% of 360,000 active; purified TGR, DTNB reduction, TNB absorbance 405 nm; also: % is scaled to controls: 0 for no effect and ±100 for the full control effect; nearly all actives have a fitted effect of over 60% in size
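First, TGR (20 nM dispensed) and NADPH were mixed with compound. Second, a 15 min room-temperature incubation followed. Third, further NADPH and then DTNB were added to start the reaction. Finally, TNB absorbance was monitored kinetically.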
LmPK inh: qHTS Assay for Inhibitors of Leishmania Mexicana Pyruvate Kinase (LmPK). Q27686. purified LmPK, Kinase-Glo ATP luminescence, 1 h. Potency, µM (highest dose often 57.5 µM), inactives show at the highest dose activity change, negative = inhibition, hits mostly inhibitors. 0.37% of 290,000 active. AID 1721, 2009; also: % is scaled to controls: 0 for no effect and ±100 for the full control effect
Target sequence (Q27686 whole entry, looked up): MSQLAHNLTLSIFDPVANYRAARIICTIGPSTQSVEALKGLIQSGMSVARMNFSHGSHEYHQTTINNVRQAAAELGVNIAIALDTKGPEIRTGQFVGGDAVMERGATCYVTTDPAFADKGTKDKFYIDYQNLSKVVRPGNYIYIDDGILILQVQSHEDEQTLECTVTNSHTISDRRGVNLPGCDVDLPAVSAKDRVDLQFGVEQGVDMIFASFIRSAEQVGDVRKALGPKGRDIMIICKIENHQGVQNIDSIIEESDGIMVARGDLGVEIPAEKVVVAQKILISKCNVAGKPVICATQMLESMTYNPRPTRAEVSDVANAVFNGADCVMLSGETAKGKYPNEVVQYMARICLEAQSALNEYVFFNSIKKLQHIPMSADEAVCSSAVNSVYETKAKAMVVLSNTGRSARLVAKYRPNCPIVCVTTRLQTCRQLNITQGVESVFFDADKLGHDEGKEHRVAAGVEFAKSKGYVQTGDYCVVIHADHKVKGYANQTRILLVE
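Screened at intermediate enzyme activity to detect both inhibitors and activators: LmPK at 0.1 nM, with a 0.5 nM enzyme column as activation reference. PEP 0.5 mM, ADP 0.1 mM; ATP detected by luminescence after 1 h.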
RE007 growth inh: qHTS Assay for Inhibitors of the HIV-1 protein Vpr; Potency, µM (doses to about 92.2 µM), without a hit: at the highest dose activity change, negative = less growth, most hits filed as inhibitors; 0.21% of 360,000 active; S. pombe RE007 Vpr strain, BacTiter-Glo ATP luminescence, 24 h; active = well fitted falling curve with a large enough effect; inconclusive = small, poorly fitted or top-dose-only effect; inactive = no such curve, though single readings can be large or run the other way; also: % is scaled to controls: 0 for no effect and ±100 for the full control effect; nearly all actives have a fitted effect of over 50% in size
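Fission yeast RE007 carrying one integrated HIV-1 vpr copy, seeded at OD 0.01 in PMG+AL medium with 23 nL pinned compound. Grown 24 h at 30 degrees; viability read by BacTiter-Glo luminescence after 5 min.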
TbPYK inhibitor: qHTS of Trypanosoma Brucei Inhibitors; AID 624173, 2012; Potency, µM (doses to about 76.8 µM), inactives show at the top dose activity, negative = inhibition, actives largely listed as inhibitors; TbPYK enzyme, Kinase-Glo Plus ATP luminescence, 45 min; pyruvate kinase (Trypanosoma brucei), Q57TT1; 0.12% of 410,000 active; also: % is scaled to controls: 0 for no effect and ±100 for the full control effect; nearly all actives have a fitted effect of over 50% in size
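TbPYK + substrate in 50 mM TEA pH 7.2, 100 mM KCl, 10 mM MgCl2, 0.05% BSA, 0.01% Tween-20; cpd pinned; ADP 130 uM final; 45 min RT; Kinase-Glo Plus 10 min; luminescence endpoint.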
Active calls of the source: *; ? = inconclusive; / = not tested or not shown; [ ] = another dose, or the depositor's remark. Unless noted, calls follow the shape of the dose curve; as a rule, active = well fitted curve in the direction sought with a large enough effect; inconclusive = small, poorly fitted or top-dose-only effect, or another doubt; inactive = no such curve, though single readings can be large; an effect the other way counts as inactive or inconclusive. Potency is read from the fitted curve at half-maximal effect.

SMILES | NS1 function inh | SARS PLP yeast | Sm TGR inh | LmPK inh | RE007 growth inh | TbPYK inhibitor
Cc1cc(C)nc(CCNC(=O)C2CCC(=O)N(Cc3ccccc3F)C2)n1 (stereo not drawn) | 10% | -3% | 0% | 1% | 6% | -2%
CCc1ccc(CNC(=O)CCc2c(C)nn(-c3ccc(N4CCCC4)nn3)c2C)cc1 | / | / | -3% | / | / | 1%
COc1ccc(S(=O)(=O)NCC(c2ccco2)S(=O)(=O)c2ccc(C)cc2)cc1C (stereo not drawn) | / | / | 0.79µM* | / | / | 2%
CC(C)(C)OC(=O)[C@H](C1N[C@@H](C(=O)O)C(C)(C)S1)N1C(=O)c2ccccc2C1=O (stereo partly drawn) | -1% | / | / | / | / | /
CCOc1ccc(NC(=S)NC(=O)c2ccco2)cc1 | -64% | -4% | 13µM* | -7% | -15% | -4%
Clc1ccc(CSc2nnc(-c3cccnc3)n2Cc2ccco2)c(Cl)c1 | -51% | -16% | 14µM* | 1% | 16% | -15%
CC(=O)NC(CC(=O)Nc1ccc(S(=O)(=O)Nc2nccs2)cc1)c1ccccc1 (stereo not drawn) | / | 0% | 0% | / | -12% | -2%
CSc1ncc(/C=C2/C(=O)NC(=O)N(c3ccc(C(C)C)cc3)C2=O)cn1 | 8% | -3% | 11µM* | 2% | / | 3%
CCOc1cccc(CC(=O)N2CCc3c([nH]c4ccccc34)C2c2ccc(C)cc2)c1OCC (stereo not drawn) | / | / | 3% | / | / | 2%
CCCSc1ccc([C@@H]2[C@@H]3C(=O)N(C)C(=O)[C@@H]3[C@]3(C(=O)OC)CCCN23)cc1OC | / | -3% | 20µM* | / | 9% | -19%
CCC(=O)O[C@@H]1CC(=O)O[C@H](C)CC=CC=C[C@@H](O)[C@H](C)C[C@H](CC=O)[C@H](O[C@H]2O[C@H](C)[C@@H](O[C@H]3C[C@@](C)(O)[C@@H](OC(=O)CC)[C@H](C)O3)[C@H](N(C)C)[C@H]2O)[C@H]1OC | -33% | -1% | 25µM* | 2% | / | /
NC(=O)/C=C\C(=O)Nc1cccc(C(F)(F)F)c1 | -243% | -53% | 3.5µM* | -2% | 18µM* | -3%
Cc1ccc(NC(=O)CCc2nnc3n(CC(C)C)c(=O)c4ccccc4n23)cc1C | / | / | 5% | / | / | 6%
CCCN(C(=O)c1cc(-c2ccco2)nc2ccccc12)c1c(N)n(Cc2ccccc2)c(=O)[nH]c1=O | / | -18% | 8.9µM* | / | -2% | 0%
O=C(c1ccc2c(c1)OCO2)N(c1ccc(F)cc1)C1C=CS(=O)(=O)C1 (stereo not drawn) | -5% | 0% | -2% | 4% | 14% | -1%
Cn1c(SCC(=O)OCc2ccccc2)nnc1-c1ccco1 | -14% | 0% | ? | 7% | 1% | -24%
O=C1CCCN1CCC1CCN(C2CC(=O)N(c3ccc(Cl)cc3)C2=O)CC1 (stereo not drawn) | -197% | / | 18µM* | -10% | 5µM* | 4%
Cn1c(=O)c2c(nc(CN3CCN(c4ccccc4F)CC3)n2Cc2ccc(F)cc2)n(C)c1=O | / | / | 3% | / | / | 1%
CCOc1ccccc1-c1noc(CCCC(=O)Nc2cccc(C(F)(F)F)c2)n1 | / | / | 5% | / | / | 0%
CCCCc1nn2c(C)c(-c3ccc(OCC)cc3)nc2s1 | / | / | -9% | / | / | -2%
COCCn1c(SCC(=O)c2c[nH]c3ccccc23)nc2cc(C(=O)NC(C)C)ccc2c1=O | / | / | -29% | / | / | 1%
COc1ccc(Nc2nc3ccccc3n3c(N)nnc23)cc1 | / | / | 1% | / | / | -1%
Cc1ccc(C(=O)c2sc(Nc3ccccc3F)c(S(=O)(=O)c3ccccc3)c2N)c(C)c1 | / | / | 3% | / | / | 3%
CCOc1ccc(/C=N/NC(=O)c2ccccc2NC(=O)c2ccc(OC)cc2)cc1 | -4% | -3% | 2% | -13% | -18% | -10%
CCCCCCCC#Cc1ccccc1/C=N/S(=O)c1ccc(C)cc1 (stereo not drawn) | -14% | 1% | ? | 5% | ? | 20µM*
SMILES | NS1 function inh | SARS PLP yeast | Sm TGR inh | LmPK inh | RE007 growth inh | TbPYK inhibitor
COCCn1nnnc1C(c1cc2cc(OC)c(OC)cc2[nH]c1=O)N1CCN(c2ccc(O)cc2)CC1 (stereo not drawn) | 2% | 1% | 11% | -4% | 9% | ?
O=C(c1ccco1)N1CCC2(CC1)CN(c1ccccc1)C2 | / | / | / | / | / | 1%
O=C(NC1CC(=O)N(c2cccc(F)c2)C1)c1cc2ccccc2o1 (stereo not drawn) | / | / | 10% | / | / | -12%
O=[N+]([O-])c1ccc(/C=N/NC(=S)Nc2ccc(Cl)cc2Cl)s1 | -153% | -7% | 45µM* | -4% | 2% | -5%
COc1cc(CN(C(=O)c2oc3ccccc3c2C)C2CCS(=O)(=O)C2)cc(OC)c1OC (stereo not drawn) | / | / | 11% | / | / | 0%
O=C1c2cccc3cccc(c23)C(=O)N1OS(=O)(=O)c1ccccc1 | 3% | -2% | 0% | 8% | 9% | 1%
COc1cccc(CNC(=O)COC(=O)c2nc(Cl)c(Cl)c(Cl)c2Cl)c1 | / | -2% | 3.2µM* | / | -23% | -4%
COc1ccc(Cl)cc1-c1n[nH]c(=S)n1C1CCCCC1 | 2% | 16% | 0% | 7.1µM* | 11% | ?
CC(=O)c1cccc(NS(=O)(=O)c2cccc(S(=O)(=O)c3ccc(Br)cc3)c2)c1 | / | / | 13µM* | / | / | 0%
CCOc1ccc(/C=C/c2nc(C#N)c(Nc3ccc(OC)cc3)o2)cc1 | / | / | 1% | / | / | -3%
O=C(CSc1nnc(Nc2ccccc2F)s1)NCc1ccco1 | -5% | 5% | 50µM* | -4% | 9% | -9%
Cc1ccc2[nH]cc(CCNC(=O)/C=C/c3ccco3)c2c1 | -13% | -2% | 28µM* | 2% | -9% | -2%
Cc1ccc(N(Cc2cc3ccc(C)cc3[nH]c2=O)C(=O)c2ccco2)c(C)c1 | 2% | 1% | 8.9µM* | 5% | 11% | -23%
Cn1c(=O)c2c(nc(C(=N)SCC(=O)O)n2C)n(C)c1=O | 7.9µM* | / | / | / | / | /
CC(C)OCCCn1c(-c2ccc(Br)cc2)c[nH]c1=S | / | 0% | -6% | 13µM* | 9% | ?
Cc1ccc(/C=C2\SC(=S)N(Cc3ccccc3)C2=O)o1 | -1% | -1% | ? | 5% | 4% | -7%
O=C(c1ccco1)N1CCN(C(=O)c2ccc(CS(=O)c3ccc(Br)cc3)o2)CC1 (stereo not drawn) | / | / | / | / | -3% | -1%
Cc1oc(S(=O)(=O)N2CCCCC2)cc1NC(=O)Nc1ccccc1 | 3% | 0% | 10µM* | 8% | -11% | 3%
O=C(CSc1nnc(C2CC2)n1-c1ccccc1)N1CCCC1 | / | 15% | / | / | -7% | -7%
Cc1ccc2nc(CSc3nnc4ccccn34)cc(=O)n2c1 | / | -1% | 0% | 8%[11.5 µM] | 6% | -1%
